Test results reported in PMC4336329 (PLoS ONE, 2015).
In all, about 310,000 compounds went through this assay and about 2,200 (0.71%) showed an effect of 50% or more. Effects have a minus sign here. The sample holds strong results, similar compounds and a random draw of the others, so the mix is not that of the screen.

The compounds below were run against human ether-à-go-go-related gene (hERG) potassium channel (human, UniProt Q12809) (assay: primary screen, population patch clamp on CHO cells stably expressing hERG; higher = less effect of the substance).
human ether-à-go-go-related gene (hERG) potassium channel, sequence (Q12809 whole entry, looked up): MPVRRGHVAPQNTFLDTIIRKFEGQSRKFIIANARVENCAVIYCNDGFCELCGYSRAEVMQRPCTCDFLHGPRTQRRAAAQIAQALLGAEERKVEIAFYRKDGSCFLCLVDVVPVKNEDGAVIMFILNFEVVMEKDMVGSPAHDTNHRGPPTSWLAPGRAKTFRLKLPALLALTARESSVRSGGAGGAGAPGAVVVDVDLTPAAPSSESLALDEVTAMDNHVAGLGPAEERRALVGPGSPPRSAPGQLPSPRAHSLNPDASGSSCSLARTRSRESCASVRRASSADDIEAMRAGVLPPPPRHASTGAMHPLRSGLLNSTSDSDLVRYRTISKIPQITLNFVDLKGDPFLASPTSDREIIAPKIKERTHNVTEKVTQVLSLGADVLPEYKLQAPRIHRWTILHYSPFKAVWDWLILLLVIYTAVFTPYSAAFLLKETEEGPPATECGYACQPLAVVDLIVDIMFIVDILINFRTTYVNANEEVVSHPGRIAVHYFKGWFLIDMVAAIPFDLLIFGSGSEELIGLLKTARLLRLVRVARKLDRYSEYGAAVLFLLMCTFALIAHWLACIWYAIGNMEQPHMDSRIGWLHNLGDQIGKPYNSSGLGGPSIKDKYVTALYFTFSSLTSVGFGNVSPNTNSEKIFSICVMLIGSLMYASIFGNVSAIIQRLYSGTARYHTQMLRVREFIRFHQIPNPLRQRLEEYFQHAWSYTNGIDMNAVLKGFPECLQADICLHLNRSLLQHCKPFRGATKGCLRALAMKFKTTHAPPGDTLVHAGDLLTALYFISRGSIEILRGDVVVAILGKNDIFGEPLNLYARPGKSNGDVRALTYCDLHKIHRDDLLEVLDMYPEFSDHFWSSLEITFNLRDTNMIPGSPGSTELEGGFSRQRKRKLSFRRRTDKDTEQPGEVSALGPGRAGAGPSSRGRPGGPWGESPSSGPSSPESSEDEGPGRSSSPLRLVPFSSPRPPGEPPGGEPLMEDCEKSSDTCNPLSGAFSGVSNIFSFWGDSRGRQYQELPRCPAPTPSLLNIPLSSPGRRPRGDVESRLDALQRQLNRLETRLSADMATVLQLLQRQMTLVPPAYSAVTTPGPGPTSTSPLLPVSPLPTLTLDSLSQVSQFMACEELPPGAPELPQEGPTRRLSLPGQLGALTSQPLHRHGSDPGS

First: O=c1oc(-c2ccco2)nc2sc3c(c12)CCCC3
Second: CCN(CC(=O)Nc1ccc(NC(C)=O)cc1)C(=O)c1sc2nc3n(c(=O)c2c1C)CCC3
The “hERG current change (%, negative = inhibition) at 1uM” value of the first is higher: 11.5% for the first, 10.2% for the second.

Compared with `COc1ccc(C(=O)NCC(=O)OC2CCCCC2=O)cc1` (centres unmarked), `O=C(CNC(=O)c1ccc(Oc2ccccc2)cc1)OC1CCCCC1=O` (centres unmarked) is lower in “hERG current change (%, negative = inhibition) at 1uM” value: -0.0213% for the first, -58.8% for the second.

Going from `COc1cc(OC)cc(C(=O)NCC(=O)OC2CCCCC2=O)c1` (centres unmarked) to `COc1ccc(CCNCC(O)COc2cccc(C(C)=O)c2)cc1OC.O=C(O)C(=O)O` (centres unmarked), the “hERG current change (%, negative = inhibition) at 1uM” value rises from -1.67% to 16%.

Compared with `Cc1nc2nc(C)c(CCC(=O)N3CCc4ccccc43)c(C)n2n1`, `Cc1nc2ncnn2c(C)c1CCC(=O)N1CCc2ccccc21` is lower in “hERG current change (%, negative = inhibition) at 1uM” value: -36.3% for the first, -66.3% for the second.

Going from `Cc1nc2ncnn2c(C)c1CCC(=O)N1CCc2ccccc2C1` to `O=C(NCCN1CCN(c2ccccc2)CC1)c1cccn2c(=O)c3ccccc3nc12`, the “hERG current change (%, negative = inhibition) at 1uM” value rises from -19.5% to -10.8%.

Compared with `NNC(=O)c1cncn1-c1ccc(F)cc1`, `O=C(Nc1cccc(Cl)c1)c1cncn1-c1ccc(F)cc1` is lower in “hERG current change (%, negative = inhibition) at 1uM” value: 12.3% for the first, -52.8% for the second.

First: COc1cc(OC)c(NC(=O)c2cncn2-c2ccc(F)cc2)cc1Cl
Second: COc1ccc(CCNCC(O)COc2ccc(Cl)cc2)cc1OC.Cl (centres unmarked)
The “hERG current change (%, negative = inhibition) at 1uM” value of the first is higher: 5.23% for the first, -56% for the second.

Going from `CC(C)(C)C1CCC(OC(=O)CN2CCCCC2)CC1` (centres unmarked) to `O=C(NC1CCCCCC1)c1cc(=O)[nH]c2ccc(S(=O)(=O)N3CCOCC3)cc12`, the “hERG current change (%, negative = inhibition) at 1uM” value falls from 2.3% to 1.03%.

Compared with `Cc1ccc(S(=O)(=O)c2ccc(Cl)cc2)cc1S(=O)(=O)N1CCOCC1`, `CCOC(=O)C1CCN(S(=O)(=O)c2ccc3oc(=O)ccc3c2)CC1` is lower in “hERG current change (%, negative = inhibition) at 1uM” value: 3.5% for the first, -78.2% for the second.

Going from `Cc1cccn2c(=O)c3cc(C(=O)NCCN4CCOCC4)c(=N)n(Cc4ccc(F)cc4)c3nc12` to `CCNC(=O)c1cc2c(=O)n3cccc(C)c3nc2n(Cc2ccc(C)cc2)c1=N`, the “hERG current change (%, negative = inhibition) at 1uM” value falls from -13.3% to -97.1%.

Going from `COCCCNC(=O)c1cccn2c(=O)c3cc4ccccc4cc3nc12` to `CN(CCCNC(=O)c1cccn2c(=O)c3ccccc3nc12)Cc1ccccc1`, the “hERG current change (%, negative = inhibition) at 1uM” value falls from -8.65% to -75.3%.

Going from `Cc1ccc(S(=O)(=O)c2cc3c(=O)n4cccc(C)c4nc3n(Cc3ccncc3)c2=N)cc1` to `Cc1ccc(Cn2c(=N)c(C#N)cc3c(=O)n4cccc(C)c4nc32)cc1`, the “hERG current change (%, negative = inhibition) at 1uM” value falls from 9.03% to -2.14%.

Compared with `CCCCNC(=O)c1cc2c(=O)n3cccc(C)c3nc2n(Cc2ccccc2)c1=N`, `CCCCNC(=O)c1cc2c(=O)n3cccc(C)c3nc2n(Cc2ccncc2)c1=N` is higher in “hERG current change (%, negative = inhibition) at 1uM” value: -80.7% for the first, -75.4% for the second.

Going from `Cc1cccn2c(=O)c3cc(C(=O)NC(C)C)c(=N)n(Cc4ccncc4)c3nc12` to `COCCNC(=O)c1cc2c(=O)n3cccc(C)c3nc2n(Cc2ccncc2)c1=N`, the “hERG current change (%, negative = inhibition) at 1uM” value rises from -67.2% to -31.5%.

First: N#Cc1cnn2c(-c3cccc(C(F)(F)F)c3)ccnc12
Second: CC(C)C(=O)Nc1cccc(NC(=O)c2cccnc2)c1
The “hERG current change (%, negative = inhibition) at 1uM” value of the first is higher: 1.86% for the first, -1.01% for the second.

First: CCOC(=O)Cc1csc(NC(=O)/C=C\c2ccccc2Cl)n1
Second: CCOC(=O)CSc1c(-c2ccc(Cl)cc2)[nH]c2ccccc12
The “hERG current change (%, negative = inhibition) at 1uM” value of the first is higher: 7.16% for the first, 1.02% for the second.

First: CCC(c1nnnn1CS(=O)(=O)c1ccc(C)cc1)N1CCC(C(N)=O)CC1.Cl (centres unmarked)
Second: CCOC(=O)C1CCN(S(=O)(=O)c2ccc3[nH]c(=O)ccc3c2)CC1
The “hERG current change (%, negative = inhibition) at 1uM” value of the first is lower: -3.7% for the first, -2.48% for the second.

First: Cc1cccc(OCC(=O)Nc2ccc(S(=O)(=O)Nc3ccccn3)cc2)c1
Second: COc1cccc(NC(=O)CCNC(=O)C2CCN(S(=O)(=O)c3ccc(F)cc3)CC2)c1
The “hERG current change (%, negative = inhibition) at 1uM” value of the first is higher: 17.3% for the first, 14.9% for the second.

Compared with `CS(=O)(=O)n1nc(NCc2cccs2)nc1NCc1cccs1`, `CCCc1cc(=O)n2[nH]c(NCc3c(F)cccc3Cl)nc2n1` is higher in “hERG current change (%, negative = inhibition) at 1uM” value: 10.5% for the first, 12.7% for the second.

Compared with `Cc1ccc(C)c(N2CCN(C(=O)c3ccc(Cn4c(=O)[nH]c5ccccc5c4=O)cc3)CC2)c1`, `CCC(=O)c1ccc(OCC(O)CNCCc2ccc(Cl)cc2)cc1` (centres unmarked) is lower in “hERG current change (%, negative = inhibition) at 1uM” value: 11.6% for the first, -69.9% for the second.

Compared with `CCOC(=O)C1CCN(S(=O)(=O)c2ccc3[nH]c(=O)oc3c2)CC1`, `Cc1cc(Cl)ccc1OCC(O)CNCCc1ccc(S(N)(=O)=O)cc1` (centres unmarked) is lower in “hERG current change (%, negative = inhibition) at 1uM” value: 3.58% for the first, -58.2% for the second.

Compared with `COc1ccc(C(OCC(O)CNCCc2ccc(S(N)(=O)=O)cc2)c2ccc(OC)cc2)cc1` (centres unmarked), `COc1ccc(CCNCC(O)COc2cccc(Br)c2)cc1OC` (centres unmarked) is lower in “hERG current change (%, negative = inhibition) at 1uM” value: -1.33% for the first, -39.5% for the second.

Going from `CCC(=O)c1ccc(OCC(O)CNCc2ccc(F)cc2)cc1` (centres unmarked) to `CC(=O)c1cccc(OCC(O)CNCCc2ccc(Cl)cc2)c1` (centres unmarked), the “hERG current change (%, negative = inhibition) at 1uM” value rises from -12.8% to 10.6%.

In the case of `OC(CNCCc1ccc(Cl)cc1)COc1cc(Cl)ccc1Cl` (centres unmarked), the “hERG current change (%, negative = inhibition) at 1uM” value was 2.52%.
